Assay results taken from PubChem BioAssay (Tox21).
Values joined by “and” are separate entries in the source; they are usually repeats but may differ in a detail not shown here. Equal values may be shown once. Inconclusive results are not listed. Entries that show only a call come without a potency. Where a structure was tested more than once in an assay, its records may differ in their call. Active and inactive are the calls of the source. Calls follow the shape of the full dose curve.

What follows are compounds tested against Acetylcholinesterase (Homo sapiens) (UniProt P22303) (assay: Acetylcholinesterase (AChE) small molecule antagonists: fluorescence cell-based qHTS assay (AID 1347398; also: nearly all actives have a fitted effect of over 50% in size)). Conditions: SH-SY5Y cells; Potency: AChE activity; series mostly up to 115 µM; activity change, negative = inhibition: at the top concentration.
From the text: National Center for Advancing Translational Sciences [NCATS]
Division of Preclinical Innovation [DPI]
U.S. Environmental Protection Agency [EPA]
National Institutes of Environmental Health Sciences [NIEHS]
National Toxicology Program [NTP]
U.S. Food and Drug Administration [FDA]
Acetylcholinesterase (AChE) is the primary cholinesterase in the body that hydrolyzes a key neurotransmitter, acetylcholine. Inhibition of AChE activity can lead to neurotoxicity. Known inhibitors of AChE include organophosphorous pesticides (OP), chemical warfare agents, drugs, and various phytochemicals.
A homogenous cell-based assay using Amplitetrade mark Fluorimetric Acetylcholinesterase Assay Kit *Green Fluorescence* (AAT Bioquest, Sunnyvale, CA) was used to evaluate the chemicals in the Tox21 10K library that inhibit AChE activity. The assay uses Thiolite Green to quantify the thiocholine produced from the hydrolysis of acetylthiocholine by AChE from the SH-SY5Y cells. AChE can hydrolyze acetylthiocholine to create thiocholine. Thiolite Green is fluorescent when reacting with thiocholine. It has spectral properties similar to those of fluorescein. The fluorescence intensity of Thiolite Green is used to measure AChE activity. Its signal can be easily read by a fluorescence microplate reader at Ex/Em = 490/520 nm.
Tox21 Assay Protocol Summary:
For cell-based AChE assay, 2,000 SH-SY5Y cells in 4 uL/well were dispensed into black, clear-bottom 1536-well plates using a Multidrop Combi (Thermo Scientific) dispenser. The assay plates were incubated overnight at 37 C to allow cells to attach to the wells, followed by the transfer of 23 nL compound or DMSO (vehicle control) by a Pintool station (Wako Automation, CA). The plates were incubated for 30 min at 37 C and 5% CO2, followed by the addition of 4 uL of detection cocktail solution (ThioliteGreen, acetylthiocholine) into each well using Flying Reagent Dispenser (Beckman Coulter, CA) and then following 40 min incubation at room temperature. Fluorescent intensity (Ex/Em = 490/520 nm) was measured using an Envision plate reader (PerkinElmer, MA).
Potency is read from the fitted curve at half-maximal effect.

Chain of Acetylcholinesterase (Homo sapiens) (P22303 whole entry, looked up): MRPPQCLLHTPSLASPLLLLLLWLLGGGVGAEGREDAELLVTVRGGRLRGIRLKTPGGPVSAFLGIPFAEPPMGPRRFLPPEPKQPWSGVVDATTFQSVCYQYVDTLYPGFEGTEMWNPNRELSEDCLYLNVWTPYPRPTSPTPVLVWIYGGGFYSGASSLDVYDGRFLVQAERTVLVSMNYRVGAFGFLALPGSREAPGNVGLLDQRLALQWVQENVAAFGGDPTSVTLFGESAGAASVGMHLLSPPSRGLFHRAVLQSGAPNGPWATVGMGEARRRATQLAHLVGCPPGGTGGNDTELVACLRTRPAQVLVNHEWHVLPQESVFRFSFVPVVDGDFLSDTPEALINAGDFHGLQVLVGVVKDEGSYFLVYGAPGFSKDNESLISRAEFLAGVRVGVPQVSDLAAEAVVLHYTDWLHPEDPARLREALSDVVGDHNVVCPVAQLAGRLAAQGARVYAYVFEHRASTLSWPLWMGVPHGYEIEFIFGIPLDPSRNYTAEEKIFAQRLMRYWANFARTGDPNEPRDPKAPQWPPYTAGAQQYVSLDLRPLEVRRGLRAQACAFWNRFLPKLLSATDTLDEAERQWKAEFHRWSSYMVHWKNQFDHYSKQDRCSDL

SMILES | Potency | activity change, negative = inhibition
CC(C)(C)c1ccccc1O | inactive | –
Nc1ccc(Cl)cc1N | inactive | –
C[C@]12CCC(=O)C(O)=C1CC[C@@H]1[C@@H]2CC[C@]2(C)C(=O)CC[C@@H]12 | inactive | –
Nc1ccc(-c2ccccc2)cc1 | inactive | –
Cc1cccc(N)c1N | – | -13.7% (inactive)
N#Cc1cc(Br)c(O)c(Br)c1 | inactive | –
CCCCNC(=O)n1c(NC(=O)OC)nc2ccccc21 | inactive | –
CCCCOCCOP(=O)(OCCOCCCC)OCCOCCCC | inactive | –
COC(=O)c1sccc1S(=O)(=O)NC(=O)Nc1nc(C)nc(OC)n1 | inactive | –
CCCCCCCCCCCOC(=O)c1ccccc1C(=O)OCCCCCCCCCCC | inactive | –
O=C(O)CC[N+](=O)[O-] | inactive and 7.96 µM (active) | –
CCC(CC)Nc1c([N+](=O)[O-])cc(C)c(C)c1[N+](=O)[O-] | inactive | –
COP(=S)(OC)Oc1cc(Cl)c(Cl)cc1Cl | – | -20.1% (inactive)
Clc1nc(Cl)nc(Cl)n1 | inactive | –
O=C(Nc1ccc(Br)cc1)c1cc(Br)cc(Br)c1O | inactive | –
NNC(N)=S | inactive | –
c1ccc(NNc2ccccc2)cc1 | inactive | –
Oc1c(Cl)c(Cl)c(Cl)c(Cl)c1Cl | inactive | –
CCN(CC)N=O | inactive | –
O=S(=O)(Oc1ccc(Cl)cc1)c1ccc(Cl)cc1 | inactive | –

SMILES | Potency | activity change, negative = inhibition
O=P(O)(O)CCCl | inactive | –
CC(C)Oc1cc(-n2nc(C(C)(C)C)oc2=O)c(Cl)cc1Cl | inactive | –
Nc1ccncc1 | inactive | –
CCCCCCCCOC(=O)c1ccccc1C(=O)OCCCCCCCC | inactive | –
O=C(CCl)c1ccccc1 | inactive | –
O=Cc1ccco1 | inactive | –
CCOP(=S)(OCC)O/N=C(\C#N)c1ccccc1 | 39.9 µM (active) | –
CCCCC(CC)COC(=O)c1ccc(C(=O)OCC(CC)CCCC)c(C(=O)OCC(CC)CCCC)c1 (stereo not given) | inactive | –
c1ccc(N=Nc2ccccc2)cc1 | inactive | –
NCc1cccnc1 | inactive | –
Brc1ccc(Oc2cc(Br)c(Br)cc2Br)c(Br)c1 | inactive | –
CCOc1cc(C=O)ccc1O | inactive | –
C=CCN(CC=C)C(=O)C(Cl)Cl | inactive | –
Oc1cc(Cl)ccc1Cl | inactive | –
C#CCOS(=O)OC1CCCCC1Oc1ccc(C(C)(C)C)cc1 (stereo not given) | inactive | –
Cc1ccccc1[N+](=O)[O-] | inactive | –
CN(C)C(=O)Nc1ccc(Cl)cc1 | inactive | –
OCC(O)CO | inactive | –
CNC(=O)Oc1cccc2c1OC(C)(C)O2 | 826 nM (active) and 224 nM (active) | –
O=c1oc2ccccc2c(O)c1C(CC(O)c1ccc(-c2ccc(Br)cc2)cc1)c1ccccc1 (stereo not given) | inactive | –
